Screening results deposited in PubChem BioAssay by National Center for Advancing Translational Sciences (NCATS).
The full list was thinned out, with hits kept by preference.
Menin-MLL FL inh: menin-MLL binding inhibition, fluorescein peptide. Fluorescence polarization, fluorescein-MLL peptide displacement from menin. FP activity change, % at 61.4 µM. 290,000 tested, under 10 active. AID 1766; active = well fitted curve in the direction sought with a large enough effect in the polarisation, not every such curve was filed as active; inconclusive = small, poorly fitted or top-dose-only effect, or effect the other way, or a change in a side signal; inactive = no such curve, though single readings can be large or run the other way; the % refers to the polarisation
ERG-DNA inh: ERG Ets/DNA interaction inhibition. P11308. fluorescence polarization, His-ERG Ets domain / labelled DNA. Potency, µM (highest dose often 76.9 µM), hits mostly inhibitors. 0.028% of 370,000 active; active = well fitted inhibition curve with a large enough effect in the polarisation, with a control signal flat; inconclusive = small, poorly fitted or top-dose-only effect, or effect the other way, or a change in a side signal; inactive = no such curve, though single readings can be large or run the other way; the % refers to the polarisation;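 note: polarization taken with two DNA probes labelled with fluorescein and Texas red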
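His-tagged ERG Ets domain (1 uM in the protein solution; 300mM KCl, 50mM Tris-HCl, 1mM EDTA, 1mM DTT, pH 7.5) received compound, then a probe mix of 5 nM fluorescein-DNA and 100nM Texas-615-DNA. Fluorescence polarization was read for both dyes.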
MLL CXXC-DNA inh: MLL CXXC-DNA interaction inhibition; Potency, µM (titrated, usually from 115 µM), actives largely listed as inhibitors; AID 2662; MLL-CXXC / FITC-HOXA9 DNA fluorescence polarization; Q03164; 0.037% of 290,000 active; active = well fitted inhibition curve with a large enough effect in the polarisation, with a control signal flat, not every such curve was filed as active; inconclusive = small, poorly fitted or top-dose-only effect, or effect the other way, or a change in a side signal; inactive = no such curve, though single readings can be large or run the other way; the % refers to the polarisation
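Fluorescence polarization: 7 uM MLL-CXXC (stock) preincubated 5 min with compounds, then 50 nM fluorescein-HOX-A9 DNA (stock) added; 30 min ambient. Buffer 50 mM Tris-HCl pH 7.5, 50 mM NaCl, 1 mM DTT, 0.05% BSA.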
Menin-MLL TR inh: menin-MLL binding inhibition, Texas Red mutant peptide; O00255; Menin + Texas Red MLL mutant peptide, fluorescence polarization; Potency, µM (series often up to 61.6 µM), actives largely listed as inhibitors; 0.23% of 270,000 active; AID 1768; active = well fitted inhibition curve with a large enough effect in the polarisation, with a control signal flat, not every such curve was filed as active; inconclusive = small, poorly fitted or top-dose-only effect, or effect the other way, or a change in a side signal; inactive = no such curve, though single readings can be large or run the other way; the % refers to the polarisation
MmCpn inh: blocks the Methanococcus maripaludis chaperonin Mm-Cpn; Potency, µM (top dose mostly 76.9 µM), most hits filed as inhibitors; AID 504842; 0.031% of 330,000 active; purified Mm-Cpn ATPase, ADP Transcreener TR-FRET; active = well fitted inhibition curve with a large enough effect; inconclusive = small, poorly fitted or top-dose-only effect; note: nearly all actives have a fitted effect of over 80% in size
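Quantitative HTS used 25 nM Mm-CPN and 10 uM ATP in magnesium/KCl Tris buffer, pH 7.4, with 1 mM DTT. Hydrolysis ran 30 min at 37°C; ADP was read by HTRF.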
Numbers stand for hits; – = inactive; ? = inconclusive; · = no result shown; [ ] = remark or other dose.

SMILES	Menin-MLL FL inh	ERG-DNA inh	MLL CXXC-DNA inh	Menin-MLL TR inh	MmCpn inh
Cc1nn(C)c(C)c1N1C(=O)c2cccc3c(Br)ccc(c23)C1=O	–	–	–	–	–
O=C(O)COc1cccc2c1CCC=C2CCO/N=C(\c1ccccc1)c1cccnc1	–	·	·	–	·
O=C(O)C1C2CCC(O2)C1C(=O)Nc1ccc(O)cc1 (stereo not drawn)	·	–	–	32µM	–
Cc1cc2ccccc2n1CCNC(=O)c1ccc(S(=O)(=O)N2CCCCC2)cc1	–	25µM	–	–	14µM
N#Cc1c(N)nc2c3c(sc(=N)c2c1N)NC(=O)CC3c1ccccc1 (stereo not drawn)	–	–	–	22µM	–
NC(=O)C1CCN(c2nc(-c3ccc(N4CCCCC4)nc3)cs2)CC1	·	·	·	·	–
CNc1ncc(C(=O)c2ccc(Cl)c(Cl)c2)s1	–	–	–	–	–
Cc1cc2cc(CNC(=S)Nc3ccc(OC(F)(F)F)cc3)ccc2n1C	–	20µM	–	?	?
Cn1nnnc1Sc1ncnc2scc(-c3cc4ccccc4o3)c12	·	·	·	·	40µM
Cc1ccccc1NC(=S)NNc1ncc(C(F)(F)F)cc1Cl	–	–	–	–	50µM
NC(=O)C1CCN(c2nc(-c3ccc4c(c3)OCO4)cs2)CC1	·	·	·	·	–
Cc1c(C(=O)NCc2ccc3c(c2)cc(C)n3C)cccc1[N+](=O)[O-]	–	28µM	–	?	?
NNC(=O)Cn1c(-c2nonc2N)nc2ccccc21	–	–	–	–	–
CSCC[C@H](NC(=O)[C@H](CC(C)C)N(C)C(=O)[C@@H]1CCCN1C(=O)[C@H](Cc1ccccc1)NC(=O)[C@H](Cc1ccccc1)NC(=O)CCC(C)N)C(=O)O (stereo partly drawn)	–	·	·	–	·
[O-][n+]1ccccc1SSc1cccc[n+]1[O-]	–	·	–	–	·
COc1ccccc1-c1csc(N2CCC(C(N)=O)CC2)n1	·	·	·	·	–
C/C=C(/C)C(=O)O[C@H]1C[C@@]2(C)O[C@H]2[C@@H](OC(C)=O)C2(C)CC[C@@](O)(C(C)C)C12 (stereo partly drawn)	–	·	·	–	·
CCC(CNc1cc(OC)cc2cccnc12)NC1CCCCC1 (stereo not drawn)	?	–	?	35µM	–
CO/N=C(/C(=O)N[C@@H]1C(=O)N2C(C(=O)O)=C(CSc3cnns3)CS[C@H]12)c1csc(N)n1	–	·	–	–	·
CC(C)C(=O)SCCCCCCC(=O)Nc1nc(-c2ccccc2)cs1	–	·	·	–	·
COC(=O)c1c(-c2cc(OC)cc(OC)c2)sc2ccc(OC)cc12	·	–	·	·	35µM
Cc1cc(N)ccc1-n1c(C)ccc1C	–	?	–	?	–
O=C(NC1=NCCS1)c1cc(-c2ccc(-c3ccccc3)cc2)nc2ccccc12	–	–	·	11µM	–
c1ccc(CCNc2ccnc3cc4ccccc4cc23)cc1	–	–	?	22µM	–
COC(=O)c1cc(NC(=O)c2ccccc2)c(=O)oc1/C=C/Nc1ccc(Oc2ccccc2)cc1	?	?	?	10µM	–
SMILES	Menin-MLL FL inh	ERG-DNA inh	MLL CXXC-DNA inh	Menin-MLL TR inh	MmCpn inh
CC(C)C[C@@H](NC(=O)[C@@H](Cc1ccccc1)NC(=O)c1cnccn1)B(O)O	–	·	–	–	·
N#Cc1cccc(-c2csc(N3CCC(C(N)=O)CC3)n2)c1	·	·	·	·	–
COc1ccc(-c2cc(=O)c3c(O)cc(O[C@H]4OC(COC5OC(C)C(O)C(O)[C@H]5O)C(O)C(O)C4O)cc3o2)cc1O (stereo partly drawn)	–	·	–	25µM	·
CCN(CC)c1ccc(N=C2C(=O)Nc3ccccc32)cc1	–	–	–	22µM	–
COc1ccc2cc(C#N)c(SCC(=O)NNC(=O)Cc3ccccc3)nc2c1	–	–	–	11µM	–
OCC1=C[C@@H](O)[C@@H]2C=CO[C@@H](OC3O[C@H](CO)[C@@H](O)[C@H](O)[C@H]3O)[C@H]12 (stereo partly drawn)	–	·	·	–	·
O=C1C(SCCO)=C(SCCO)C(=O)c2ccccc21	·	13µM	–	·	–
NC(=O)C1CCN(c2nc(-c3cccc4sc5ccccc5c34)cs2)CC1	·	·	·	·	–
Cc1cc(NC(=O)C(=O)c2cn(C)c3ccccc23)no1	–	–	–	–	–
CC[C@H](C)[C@H](NC(=O)[C@H](CC(C)C)NC(=O)[C@@H](N)CO)C(=O)NCC(=O)N[C@@H](CCCCN)C(=O)N[C@H](C(=O)O)C(C)C	–	·	·	–	·
COc1cccc2c1C(=O)c1c(O)c3c(c(O)c1C2=O)CC(O)(C(C)=O)CC3OC1CC(N(C)C)C(O)C(C)O1 (stereo not drawn)	·	1µM	·	·	·
O=C(C[n+]1ccc(CCSc2ccc(F)cc2)cc1)c1ccccc1	?	–	–	18µM	–
COc1ccccc1C1CCN(Cc2ccc(C)cc2)CC1	–	32µM	–	–	–
COc1ccc(-c2cc(=O)c3c(O)cc(O[C@@H]4OC(COC5OC(C)C(O)C(O)[C@@H]5O)C(O)C(O)C4O)cc3o2)cc1 (stereo partly drawn)	–	·	·	–	·
COc1ccc(C(=O)c2c(N)sc3c2CCN(C)C3)cc1	?	–	?	14µM	–
CCOc1ccc(-c2csc(NC(=O)c3ccc(S(=O)(=O)N4CCc5ccccc5C4)cc3)n2)cc1	–	–	–	?	?
O=C1Oc2ccccc2C(=O)C1C(CC(O)c1ccc(-c2ccc(Br)cc2)cc1)c1ccccc1 (stereo not drawn)	–	·	–	?	·
CC(C)CN1CCNC(=O)C1CC(=O)NCCc1cnn(-c2ccccc2)c1 (stereo not drawn)	–	–	–	–	–
COc1ccc(CNc2nc(NCc3ccc(OC)cc3)c3ncn(C4CCCCC4)c3n2)cc1	–	·	·	–	·
